Screening data deposited in PubChem BioAssay by National Center for Advancing Translational Sciences (NCATS).
ALOX12 inhib: qHTS Assay for Inhibitors of 12-hLO (12-human lipoxygenase); 0.12% of 150,000 active; purified 12-hLO, xylenol orange hydroperoxide absorbance; Potency, µM (series often up to 57.1 µM), inactives show top-dose activity change, negative = inhibition, actives largely listed as inhibitors; further: potency means the concentration at half of the fitted maximal effect; nearly all actives have a fitted effect of over 55% in size
Target sequence (P18054 whole entry, looked up): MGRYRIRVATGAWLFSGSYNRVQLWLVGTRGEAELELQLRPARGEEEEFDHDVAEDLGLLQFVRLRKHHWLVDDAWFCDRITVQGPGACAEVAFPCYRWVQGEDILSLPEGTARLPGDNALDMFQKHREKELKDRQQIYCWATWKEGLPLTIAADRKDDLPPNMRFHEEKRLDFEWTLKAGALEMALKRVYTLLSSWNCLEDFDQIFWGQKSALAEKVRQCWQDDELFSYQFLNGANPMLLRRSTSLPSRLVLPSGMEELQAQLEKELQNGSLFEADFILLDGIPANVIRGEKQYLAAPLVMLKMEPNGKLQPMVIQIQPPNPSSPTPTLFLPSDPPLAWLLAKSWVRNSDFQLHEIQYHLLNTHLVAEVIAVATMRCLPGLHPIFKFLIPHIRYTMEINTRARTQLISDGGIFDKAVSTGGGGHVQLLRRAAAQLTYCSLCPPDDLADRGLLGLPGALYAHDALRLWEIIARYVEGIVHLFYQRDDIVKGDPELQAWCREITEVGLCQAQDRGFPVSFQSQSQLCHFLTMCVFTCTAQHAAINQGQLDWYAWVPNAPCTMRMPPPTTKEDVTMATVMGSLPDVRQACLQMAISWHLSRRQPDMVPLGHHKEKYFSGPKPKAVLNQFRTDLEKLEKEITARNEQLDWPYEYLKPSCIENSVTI
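Purified human 12hLO (150 nM final) was preincubated with compounds for 15 min at room temperature in 25 mM Hepes pH 7.0, 0.01% Triton X-100, then reacted with 40 uM arachidonic acid for 30 min. Hydroperoxide was detected with ferrous iron/xylenol orange.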
15-hLO-2 inh: qHTS Assay for Inhibitors of 15-hLO-2 (15-human lipoxygenase 2). purified 15hLO-2, xylenol orange hydroperoxide absorbance. Potency, µM (doses to about 57.1 µM), inactives show top-dose activity change, negative = inhibition, most hits filed as inhibitors. 0.56% of 110,000 active; further: potency means the concentration at half of the fitted maximal effect; nearly all actives have a fitted effect of over 60% in size
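Read-out: hydroperoxide product oxidises ferrous iron, measured as xylenol orange complex via the 573-to-405 nm absorbance ratio after 30 min. Reaction: 50 nM enzyme, 15 min compound preincubation, 45 uM arachidonic acid, 90 min RT, Hepes pH 7.5 with Triton X-100.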
PNC inhibitor: High Content Assay for Compounds that inhibit the Assembly of the Perinucleolar Compartment; PC3M PTB-GFP, PNC prevalence imaging, 16 h; stronger effect = lower value; activity change (PNC), negative = inhibition, % at 10 µM; 3.1% of 140,000 active; AID 2417, 2010;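 active means readout at or below -70, meaning at least 70% loss of cells showing the perinucleolar compartment, a nuclear body marking cancer cells; inconclusive means readout between -30 and a set limit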;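 further: plate controls were DMSO wells for no effect and camptothecin positive control wells for full effect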
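Read-out is percentage of cells bearing a perinucleolar compartment, from automated 20x imaging of fixed, Hoechst-stained PC3M PTB-GFP cells. Cells were seeded 4 h, then exposed 16 h to compound (23 nl of library stock) in duplicate plates.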
Active calls of the source: *; u = inconclusive; x = not tested or not shown; [ ] = dose if it differs, or a comment. Only some compounds are listed: those with a hit (about 3.2% of all), similar ones and a draw of the others. Unless noted, the call rests on the fitted dose curve; in most records, active means well fitted curve in the direction sought with a large enough effect; inconclusive means small, poorly fitted or top-dose-only effect, or another doubt; inactive means no such curve, though single readings can be large; an effect the other way counts as inactive or inconclusive. Unless noted, on the % scale 0 is the no-effect control and ±100 the full control effect.

SMILES	ALOX12 inhib	15-hLO-2 inh	PNC inhibitor
Cc1ccc2c(c1)C=CC(C)N2C(=O)c1ccccc1 (stereo unspecified)	-4%	-9%	-14
COc1ccc(CNC(=O)CN(C(=O)CCC(=O)Nc2ccccn2)c2ccccc2OC)cc1	-7%	4%	5
CN1C(=O)Cn2c1nc1ccccc12	1%	3%	23
CNC(=O)c1ccccc1NC(=O)c1c(O)c2c([nH]c1=O)CCCC2	-4%	1%	41
COC(=O)CC1=C(C(=O)OC)C(c2cccs2)C(C#N)=C(N)O1 (stereo unspecified)	-12%	-14%	-119*
C[N+](C)(C)CCN(Cc1cccs1)c1ccccn1	-5%[11.4 µM]	-15%[11.4 µM]	x
COc1ccc(C2C=C(c3ccc(Br)s3)Nc3ncnn32)cc1OC (stereo unspecified)	-7%	0%	u
CC(C)C[C@@H](CC(=O)N[C@@H](CCC(=O)O)CC(=O)O)NC(=O)[C@@H]1CNCC[C@H]1NC(=O)C[C@@H](NC(=O)C[C@H](Cc1ccccc1)NC(=O)[C@@H]1CNCC[C@H]1N)C(C)C	-1%	x	x
Cc1occc1-c1nnc(SCC(=O)N2CCOCC2)n1CCc1ccccc1	1%	0%	-19
Cc1cccc(OCCNc2cc(N3CCN(CCO)CC3)ccc2[N+](=O)[O-])c1	3%	x	u
CCOc1ccc2nc(NC(=O)c3cccnc3)sc2c1	4%	x	-108*
CCCCNC(=O)Nc1ccccc1C(=O)NCCC	-1%	x	-100*
COc1ccc(-c2oc3ccccc3c(=O)c2O)cc1	-5%	u	x
O=C(Nc1cc2c(oc1=O)CCCC2=O)c1cccc(Cl)c1	-1%	-14%	-106*
CCCCc1nc2c(c3c1C[C@H](C)OC3)CN(C(=O)Nc1ccc(OC)cc1)CC2	1%[11.4 µM]	x	x
CCN(CC)CCNC(=O)c1cc2c(-c3ccc(Cl)cc3)nn(C)c2s1	0%	20%	4
Cc1ccc(NC(=O)CSc2nnc(-c3cccnc3)n2-c2ccc(C)cc2)cc1	1%	x	4
COc1cc2c(cc1OC)CN(CC(=O)Nc1ccc3c(c1)OCO3)CC2	-7%	-3%	-24
O=C(CN1CCCCC1)Nc1cccc(Oc2ccccc2)c1	-4%	23%	-106*
CC(=O)Nc1sc2c(c1C(c1ccc(F)cc1)N1CCOCC1)CCCC2 (stereo unspecified)	-16%	2%	3
CCS(=O)(=O)c1nn2c(N)c(/C=C3/C=CC(=O)C(OC)=C3)c(=O)nc2s1	-5%	x	-116*
CC(C)(C)c1ccc(O)c(/C=N\O)c1	-13%	-6%	19
O=C1OC(c2cccc([N+](=O)[O-])c2)C2(CCCC2)C(=O)C12CCCCC2 (stereo unspecified)	-2%	x	48
CN(C)Cc1ccccc1-c1cncnc1NC1CC1	3%	3%	x
O=C(Nc1ccc(S(=O)(=O)N2CCCC2)cc1)C1COc2ccccc2O1 (stereo unspecified)	-1%	x	-90*
SMILES	ALOX12 inhib	15-hLO-2 inh	PNC inhibitor
COc1ccc(C(=O)N2CCC3(CC2)CCN(c2ccncc2)CC3)cc1	-2%	9%	x
COc1ccc(C(=O)NNC(=O)c2ccccc2[N+](=O)[O-])cc1	-2%	x	-89*
CCN(C(=O)Nc1ccccc1)c1ccccc1	-2%	x	31
N#Cc1cn(Cc2cccc(Cl)c2)c2ccccc12	-9%	-3%	-103*
COCCn1c(SCC(=O)Nc2ccc(C)cc2C)nc2c(oc3ccccc32)c1=O	-2%	x	-107*
CCC(=O)N1CCc2cc(Br)cc(S(=O)(=O)NCc3ccco3)c21	-4%	3%	u
CCOC(=O)Cn1c(=O)oc2cc(S(=O)(=O)Nc3cc(OCC)ccc3OCC)ccc21	-7%	-3%	-3
NC(N)=NS(=O)(=O)c1ccc(N)cc1	1%	-5%	u
c1cncc(-c2nccc(-n3ccnc3)n2)c1	-2%	8%	x
CCOc1ccc(Cc2nccc3cc(OCC)c(OCC)cc23)cc1OCC	-1%	41%	x
CCC(C)C(=O)Nc1cc(C(=O)OC)cc(C(=O)OC)c1 (stereo unspecified)	2%	2%	5
C/C(N)=C(/C#N)C(=O)CSc1nnnn1-c1ccc(C)cc1C	-16%	-11%	-133*
NCCC[C@@H](CC(=O)N[C@@H]1CCCC[C@H]1C(=O)N[C@H](CC(=O)N[C@@H](CCC(=O)O)CC(=O)O)Cc1ccccc1)NC(=O)C[C@H](CO)NC(=O)[C@@H]1CCCC[C@H]1N	2%	x	x
CCCCNC(=O)CSc1nnc(-c2ccc(S(=O)(=O)N3CCCC3)cc2)n1C	-3%	x	-100*
CCS(=O)(=O)N1CCN(S(=O)(=O)c2ccccc2)CC1	2%	-5%	2
CC(C)NC(=O)CSCc1c(F)cccc1Cl	-2%	x	-7
O=S(=O)(Nc1cccc(-c2nc3cccnc3s2)c1)c1ccc2c(c1)OCCO2	-10%	-7%	-20
Cc1ccc2nc(SCC(=O)Nc3ccccc3N3CCOCC3)c(C#N)cc2c1	2%	x	-111*
CCCc1cc(C(=O)Nc2cccnc2)no1	-5%	2%	-106*
S=C(NCc1cccc(Cl)c1)NC1CCCCC1	u	x	-109*
Clc1ccc(NNc2ccnc3cc(Cl)ccc23)cc1	-6%	16µM*	-14
O=S(=O)(c1ccc2ccccc2c1)N1CCN(S(=O)(=O)c2ccc3ccccc3c2)CC1	2%[11.4 µM]	-7%[11.4 µM]	x
CC1=CC(C)(C)[N+](C)=CN1c1ccccc1	2%	x	2
Cc1nc(-c2ccc(O)c(O)c2)cs1	-17%	u	u
CC(C)C1=Nc2cccc3cccc(c23)N1	-3%	10µM*	69
SMILES	ALOX12 inhib	15-hLO-2 inh	PNC inhibitor
C[C@@H]1CC2(OC[C@]3(C)O[C@H]23)O[C@H]2C[C@@]3(C)[C@@H]4CC[C@H]5C(C)(C)C(O[C@@H]6OC[C@@H](O)[C@H](O)[C@H]6O)CC[C@@]56C[C@@]46CC[C@]3(C)[C@@H]12 (stereo partly specified)	2%	2%	x
Cc1nnc(N(C)C(=O)c2ccccn2)s1	7%	u	13
CC(=O)c1cccc(-n2nnnc2SCC(=O)Nc2cccc(NC(=O)c3ccco3)c2)c1	-5%	-1%	22
NCC1CCCCC1CC(=O)O (stereo unspecified)	-1%	9%	x
CCOC(=O)c1c(N)nn(C(=O)C(C)C)c1-c1ccccc1	1%	4%	-17
CC(=O)c1cc(C#N)c(Oc2cc(C)cc(C)c2)nc1C	-5%	3%	-114*
CCNC(=O)NC(=O)CSc1ccccc1F	-2%	x	-26
CCOC(=O)c1c(N)nn(C(=O)CC)c1-c1ccccc1	3%	x	-100*
O=C(NC(Cc1c[nH]c2ccccc12)C(=O)NCc1ccc(F)cc1)OCc1ccccc1 (stereo unspecified)	-5%	x	-20
CCc1ccccc1NC(=O)c1nnn(CC(=O)Nc2ccccc2C)c1N	1%	-6%	-102*
O=C(CSc1oc(-c2ccco2)nc1S(=O)(=O)c1ccccc1)NCC1CCCO1 (stereo unspecified)	-2%	x	-15
C=CCn1c(SCC(=O)Nc2sc3c(c2C#N)CCC3)nnc1C1COc2ccccc2O1 (stereo unspecified)	1%	-15%	u
